Assay outcomes from PubChem.
D2 ag-1 – HTS Assay for Allosteric Agonists of the Human D2 Dopamine Receptor: Primary Screen for Agonists; D(2) dopamine receptor (Homo sapiens), P14416; HEK293 T-REx D2 cells, calcium flux agonist mode; AID 485358, 2010; activation, % at 2 µM; 0.53% of 340,000 active;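 active = activation over 3 SD above normal in the single-dose calcium agonist read, cut at about 30% in these data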; note: 0% is about no effect
Target sequence (P14416 whole entry, looked up): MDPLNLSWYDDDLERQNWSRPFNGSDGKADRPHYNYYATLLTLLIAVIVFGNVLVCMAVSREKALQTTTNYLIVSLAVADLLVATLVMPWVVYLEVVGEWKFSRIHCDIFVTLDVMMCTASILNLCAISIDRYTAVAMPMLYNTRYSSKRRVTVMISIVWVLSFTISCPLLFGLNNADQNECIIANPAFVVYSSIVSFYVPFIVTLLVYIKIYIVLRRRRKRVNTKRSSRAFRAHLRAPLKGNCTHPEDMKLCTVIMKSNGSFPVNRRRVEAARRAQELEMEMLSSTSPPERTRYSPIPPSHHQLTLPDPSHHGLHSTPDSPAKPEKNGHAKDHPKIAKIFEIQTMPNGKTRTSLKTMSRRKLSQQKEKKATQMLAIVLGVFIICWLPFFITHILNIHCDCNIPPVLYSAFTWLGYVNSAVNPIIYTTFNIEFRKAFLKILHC
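Calcium-flux readout, 1 cycle/sec over 180 s following compound pin transfer, in inducible HEK293 Trex D2 cells (force-coupled); dopamine controls included. Positive calcium responses during this window marked compounds as potential agonists.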
D2 PAM-1 – Beta-Arrestin HTS for Positive Allosteric Modulators of the Human D2 Dopamine Receptor: Potentiators | potentiation, % (test concentration not listed) | D(2) dopamine receptor (Homo sapiens), P14416 | DiscoveRx D2 beta-arrestin cells, luminescence, 90 min; 100% = 57 uM dopamine signal | 0.23% of 360,000 active; in the data active = potentiation above about 50%; inconclusive = mostly about 30% to 49%
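D2 cells co-treated with compound plus 50 nM dopamine (EC20) for 90 min at 37 deg C to detect potentiation. Beta-arrestin recruitment was read as enzyme-fragment luminescence after 1 h at ambient temperature. Full response was set by 57 uM dopamine.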
D2 PAM-2 – HTS Assay for Positive Allosteric Modulators of the Human D2 Dopamine Receptor: Primary Screen for Potentiators; D(2) dopamine receptor (Homo sapiens), P14416; HEK293 T-REx D2, calcium flux, EC20 dopamine potentiation; potentiation, % at 10 µM; 0.34% of 340,000 active;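 active = potentiation over 3 SD above the plate norm, cut at about 30% in these data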; note: 0% is about no effect
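Cells plated with tetracycline inducer and held overnight at 30 C; calcium dye loaded 30–90 min at room temperature; baseline taken, compound added and read 180 s; EC20 dopamine then added and read 180 s.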
D2 antagonist – HTS Assay for Allosteric Antagonists of the Human D2 Dopamine Receptor: Primary Screen for Antagonists. inhibition, % at 10 µM. AID 485344, 2010. D(2) dopamine receptor (Homo sapiens), P14416. 2% of 340,000 active. HEK293 TREx D2 cells, calcium flux, dopamine EC80; in the data active = inhibition above about 30%; inactive = below that, where a call was filed; note: 0% is about no effect
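Calcium flux kinetic readout in an inducible HEK293 TREx D2 line plated overnight at 30 C. After 180 s compound exposure, an EC80 dopamine challenge follows with another 180 s kinetic read to detect antagonism.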
D2 ag-2 – Beta-Arrestin HTS for Positive Allosteric Modulators of the Human D2 Dopamine Receptor: Agonists | DiscoveRx PathHunter D2 beta-arrestin, luminescence, 90 min; 100% = 57 uM dopamine signal | 0.084% of 360,000 active | D(2) dopamine receptor (Homo sapiens), P14416 | activation, % (concentration not given with the values) | AID 624465, 2012; in the data active = activation above about 40%; inconclusive = between about 15% and that limit
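DiscoveRx PathHunter D2 beta-arrestin cells (2,100/well) attached overnight, then compound-stimulated 90 min at 37 C in HBSS/10 mM HEPES/0.1% Tween-20 buffer; beta-galactosidase complementation read by luminescence after 1 h at ambient temperature. Dopamine 57 uM final (EC100) as control.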
The depositor's hits bear a star; ? = inconclusive; . = no result shown. Shown are actives, neighbours in structure and some others; about 2.4% of the full set was active somewhere.

SMILES | D2 ag-1 | D2 PAM-1 | D2 PAM-2 | D2 antagonist | D2 ag-2
O=C(Nc1cccc(-c2nc3ccccc3s2)c1)c1ccc2c(c1)OCO2 | 0.5 | -13.3 | -9.9 | -6.6 | 0.5
CCc1ccccc1NC(=O)Cn1cc2c(n1)CCC(C)C2 (stereo not given) | 0.2 | . | 0.5 | . | .
CCOc1ccccc1NC(=O)Nc1ccc2c(c1)OCO2 | 0.1 | -26.2 | -10.1 | -3.9 | -5.0
Cc1cc(C(=O)NCCCn2ccnc2)sc1-c1ccccc1 | 0.4 | -15.3 | -29.2 | 47.3* | -1.5
CCn1cc(C(=O)NCc2ccc3c(c2)OCO3)c(=O)c2ccc(C)nc21 | 0.3 | . | 6.0 | -20.7 | .
COc1ccc(OCC(O)CNC(=O)Nc2cc(F)ccc2C)cc1 (stereo not given) | -0.4 | -31.7 | 9.5 | 38.2* | -3.5
C=CCc1cc(OC)ccc1OCCOCCN1CCc2ccccc2C1 | -0.9 | -17.9 | -25.0 | 84.1* | 0.2
Cc1ccc(NC(=O)C(C)N2CCCC2)cc1Cl (stereo not given) | 0.2 | -6.5 | -19.0 | 33.1* | 0.8
COc1ccc(N=Cc2c(O)ccc3ccccc23)cc1 | 2.4 | -4.3 | 25.6 | -2.9 | 2.3
CCC(C)Sc1oc(-c2ccco2)nc1S(=O)(=O)c1ccc(C)cc1 (stereo not given) | 0.2 | . | -1.8 | . | .
O=C(NCCc1ccccc1)C1CC(=O)N(C2CCCC2)C1 (stereo not given) | -0.3 | -7.0 | -2.5 | 3.7 | 5.0
CC(C)c1ccc(NC(=O)CSc2nc(=O)n(Cc3ccccn3)c3c2CCC3)cc1 | -3.8 | . | 15.2 | . | .
COc1cc(OC)cc(C(=O)NC(=S)Nc2nc(-c3cc4ccccc4o3)cs2)c1 | -0.3 | -24.8 | -9.0 | -1.9 | -1.7
Cc1ccc(S(=O)(=O)N(C)c2ccc(C(=O)NCc3ccccn3)cc2)cc1 | -0.5 | -7.4 | -12.1 | 56.7* | 1.9
O=C1CC(N2CCC(O)(c3ccc(Cl)cc3)CC2)C(=O)N1 (stereo not given) | 0.9 | -2.7 | 15.7 | 31.3* | -4.7
CC(=O)c1ccc2c(c1)N(CCCN1CCC(CCO)CC1)c1ccccc1S2 | -1.2 | -39.2 | -14.7 | 74.2* | -9.4
O=C(O)C1CCN(C(=O)COc2ccc3c4c(c(=O)oc3c2)CCC4)CC1 | 5.5 | -7.1 | 16.3 | 14.9 | -2.7
OC(CCCN1CCCCC1)(c1ccccc1)c1ccccc1 | 1.3 | -25.4 | -27.9 | 80.1* | -5.9
O=C(Oc1ccc(Cl)c2cccnc12)N1CCCCC1 | -0.4 | -1.5 | -2.3 | 8.1 | 1.7
CCOC(=O)Cc1csc(NC(=O)COc2ccc3ccccc3c2)n1 | 1.4 | 2.6 | -4.1 | 58.7* | -1.2
Cc1cc(C)cc(N=c2c([N+](=O)[O-])nn(-c3ccc4c(c3)OCCO4)n2O)c1 | 0.0 | 3.2 | 1.9 | -10.7 | 12.5
Cc1ccccc1NC(=O)CC1SC(=Nc2ccc(O)cc2)NC1=O (stereo not given) | 2.6 | -8.0 | -13.6 | 14.1 | -2.2
O=C(NCC1COc2ccccc2O1)c1ccc(Cl)c(S(=O)(=O)N2CCOCC2)c1 (stereo not given) | 0.9 | -0.9 | -1.1 | 30.6* | -1.7
COc1ccc(OC)c(S(=O)(=O)N2Cc3ccccc3CC2C(=O)Nc2ccc(C(C)=O)cc2)c1 (stereo not given) | 0.7 | . | 3.7 | . | .
O=C(CCN1CCN(CC(=O)Nc2ccccc2F)CC1)Nc1ccccc1F | -0.4 | -32.7 | 1.6 | 6.0 | -2.9
SMILES | D2 ag-1 | D2 PAM-1 | D2 PAM-2 | D2 antagonist | D2 ag-2
O=C1CN(C(=O)COC(=O)c2ccc([N+](=O)[O-])s2)c2ccccc2N1 | . | 68.8* | . | . | ?
CN(C)CCCNc1oc(-c2ccccc2Cl)nc1S(=O)(=O)c1ccc(F)cc1 | 1.6 | -20.6 | -20.1 | 34.1* | -2.7
O=C(NCC1CCOCC1)c1ccc2nc(Cc3cccc(Cl)c3)oc2c1 | 1.4 | -5.5 | -21.9 | 61.1* | -4.9
O=C1CC(c2ccc(Cl)cc2)CC(O)=C1C=NCCN1CCNCC1 (stereo not given) | 0.8 | . | 0.9 | 53.1* | .
Cc1ccc(-n2nc(CO)c(C(=O)NC(C)CCCc3ccccc3)n2)cc1 (stereo not given) | 0.5 | . | -7.8 | . | .
O=C(C1CCC1)N1CCc2cc(S(=O)(=O)N3CCN(c4ccccc4)CC3)ccc21 | 0.5 | . | -16.6 | . | .
CCCCNC(=O)C1CCC(Cn2c(=O)c3sccc3n(CC(=O)Nc3ccccc3)c2=O)CC1 (stereo not given) | . | . | -7.0 | . | .
COc1ccc(N2CC(C(=O)N/N=C/c3ccccc3)CC2=O)cc1 (stereo not given) | 0.5 | -3.6 | 1.0 | -6.0 | -2.0
COc1ccccc1OCCCn1c(=O)oc2ccccc21 | 0.4 | -5.0 | -11.2 | 34.1* | -9.8
Cc1cc(Br)ccc1OCCOCCN1CCCC1 | 0.3 | -85.6 | -15.4 | 43.1* | -0.8
CCc1ccc(NC(=O)CCC(=O)Nc2nnc(C(C)C)s2)cc1 | 0.6 | -3.4 | 2.0 | 43.2* | 0.2
COc1ccc(N2CCN(CCCNC(=O)C3CCCN(S(=O)(=O)c4cnc[nH]4)C3)CC2)cc1 (stereo not given) | -1.0 | -9.6 | 33.8* | -1.8 | -3.8
CC1CCN(CCCCOc2ccc(F)cc2)CC1 | 0.8 | -11.5 | -14.1 | 44.2* | 1.4
Cn1c(=O)[nH]c2cc(-c3noc(-c4ccc(F)cc4)n3)ccc21 | . | . | -15.9 | . | .
CCOc1ccc(CNCc2c(C(=O)O)n(Cc3ccc(OC)cc3)c3ccccc23)cc1 | -0.1 | . | 2.1 | . | .
COc1cc(OC)cc(C(=O)NC2CC3CCC(C2)N3Cc2ccco2)c1 (stereo not given) | 1.7 | -37.1 | -16.8 | 48.2* | -3.2
c1ccc(-c2ccccc2OCCCCN2CCCCC2)cc1 | 0.0 | -11.2 | -21.2 | 74.9* | -2.8
CSc1ccc(C2c3c(-c4ccccc4O)n[nH]c3C(=O)N2Cc2ccncc2)cc1 (stereo not given) | . | . | 22.1 | . | .
Cc1cccc(NC(=O)CSc2nc(C)cc(C)c2C(=O)Nc2ccc(Cl)cc2)c1 | 4.9 | . | -13.1 | . | .
Cn1c(=O)c(NCCO)c2c3c(cccc31)C(=O)c1ccccc1-2 | 126.4* | -7.7 | -25.9 | 82.4* | -3.9
COc1ccc(-c2cc3c(=O)n(CC(=O)NCc4ccc(Cl)cc4)ncn3n2)cc1 | -0.4 | -2.1 | -0.9 | -18.5 | -4.5
